ChEMBL document CHEMBL3988442, “University of Dundee, Small-Polar-MMV Screening Library” (2021)
Screen size: about 48,000 compounds; about 13,000 (27%) showed an effect of 50% or more. The list shows a part of the results.

System: Wolbachia pipientis
Assay: Anti-Wolbachia Cell-Based Screen
Assay type: functional
Design: scale not given: in the data most compounds retested in dose-response had high values
Details: 5 µM

SMILES	Percent Effect
CCC(CC(=O)NS(=O)(=O)C(C)C)c1ccccc1 (stereo unspecified)	10.71%
Cc1ccc(C)c(OC(C)C(=O)NCc2cccnc2)c1 (stereo unspecified)	-19.9%
CN(C)c1cc(C(=O)NCC2(c3cccc(F)c3)CCOCC2)ccn1	-10.3%
CC(C)c1nc2n(n1)CC(NCc1nnc(C(C)C)o1)CC2 (stereo unspecified)	2.327%
CCc1cnc(CN(C(C)=O)C2CCN(CCc3ccccn3)C2)o1 (stereo unspecified)	119.1%
CC(C)N1CCc2onc(Cn3cccc3)c2C1.O=C(O)C(F)(F)F	-0.5475%
CCC(CO)N(Cc1ccccn1)Cc1ccc(-c2ccn[nH]2)s1 (stereo unspecified)	0.2436%
Cc1noc([C@@H]2C[C@@H]3CCN(c4nnc(C)s4)C[C@H]3O2)n1.O=C(O)C(F)(F)F	122.4%
CCOCC1CCN(C(=O)Nc2ccc3c(c2)CCCO3)C1 (stereo unspecified)	-8.757%
Cn1ccc(CN2CCC3(CC2)CC(Nc2cnccn2)CO3)n1.O=C(O)C(F)(F)F (stereo unspecified)	4.568%
O=C(CN1CCCC1Cn1cncn1)NC(C1CC1)C1CC1 (stereo unspecified)	-5.289%
O=C(CCO)N[C@H]1CN(CC2CCC2)C[C@@H]1c1ccccc1	4.649%
CC(C)(C)c1cc(CN2CCOC(CCc3ccccc3)C2)n[nH]1 (stereo unspecified)	14.18%
Cn1nnc2c1C(COCc1ccccn1)CN(C(=O)c1cccs1)C2.O=C(O)C(F)(F)F (stereo unspecified)	-3.747%
COc1c(F)cc(-c2cccc3c2OC(CN)C3)cc1F (stereo unspecified)	6.268%
Cc1nc(CCCNC(=O)[C@H]2CNC[C@@H](C(=O)N3CCCC3)C2)sc1C	84.73%
O=C(NCCN1CCCC1)Nc1cc(C(=O)N2CCOCC2)ccc1Cl	-2.741%
Cl.Cl.c1csc(CN2CCc3c(CNc4nncs4)cncc3C2)c1	13.01%

SMILES	Percent Effect
CC(=O)NCc1nc(CCOc2ccc(Cl)cc2)no1	-0.6631%
Cc1ncc(S(=O)(=O)N(CC(C)C)c2cccc(O)c2)s1	-3.046%
CN(C)C(=O)CN1CCC2(CC1)COc1ccccc1S(=O)(=O)N(C)C2.O=C(O)C(F)(F)F	107.3%
CNS(=O)(=O)C1CCN(c2cc(C(C)C)nc(C(C)C)n2)C1 (stereo unspecified)	80.93%
Cl.Cl.OC(CN1CCN(Cc2ccccc2)CC1)C1CC1 (stereo unspecified)	1.667%
CCn1ccnc1CNCC(c1ccc(C)s1)N1CCOCC1 (stereo unspecified)	53.4%
COc1ccc(C(C(=O)O)N2CCC(O)(c3cccnc3)CC2)cc1Cl (stereo unspecified)	2.828%
CC(C)N1CCCn2c(nc(CNC(=O)c3nccn3C)cc2=O)C1.O=C(O)C(F)(F)F.O=C(O)C(F)(F)F	-1.312%
COc1cc(C(=O)N2CCCC(CNS(C)(=O)=O)C2)cc(OC)c1C (stereo unspecified)	0.06204%
NC(=O)CSc1nccc(-c2ccc3c(c2)OCO3)n1	94.21%
O=C1OC2(CCN(C3CCCOC3)CC2)CN1CCc1ccccc1 (stereo unspecified)	0.1893%
CC(C)Cc1ncc2c(n1)CN(c1nccc(NC(C)C)n1)C2	-6.813%
Cc1noc(C)c1CN(C)C(=O)C1CCN(S(N)(=O)=O)CC1	-4.387%
CN(C)C(C(=O)NC1(CO)CCCC1)c1ccc(F)cc1 (stereo unspecified)	-4.7%
CO[C@@H]1CC[C@H]2[C@H]1OCCN2C(=O)c1nn(C)c2ccccc12	115.4%
Cc1ccn(-c2ccccc2NCc2cccnc2)n1	-3.836%
CC(=O)NC1CCCN(Cc2ccc(OCc3ccccn3)cc2)C1 (stereo unspecified)	-5.429%
CC(=O)N1CCCC1c1nccnc1NCc1cccnc1 (stereo unspecified)	106.4%
